Bioassay records as filed in PubChem BioAssay.
Rows were chosen to be rich in hits. Some 0.93% of all compounds tested hit in one or more screens of this group.
LAP4-GFP MLPCN – alters LAP4-GFP fluorescence in TOR pathway yeast screen. S. cerevisiae LAP4-GFP multiplex, flow cytometry GFP, 3 h; median GFP as percent of DMSO wells. GFP response vs DMSO, % at 10 µM. 0.34% of 320,000 active. AID 2023;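 active = GFP response vs DMSO above a set limit, about the screen mean plus 3 SD, cut at about 150% in these data; inconclusive = under 70 cell events counted for the yeast strain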
MEP2 TOR yeast – yeast TOR pathway MEP2-GFP modulation; S. cerevisiae MEP2-GFP strain, flow cytometry GFP, 3 h; 100% = DMSO control level; GFP response vs DMSO, % at 10 µM; 0.51% of 330,000 active; AID 2016;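 active = GFP response versus DMSO above a set limit, roughly screen mean plus 3 SD, cut at about 180% in these data; inconclusive = fewer than 70 cells counted for a yeast strain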;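 also: median GFP fluorescence of the barcode-gated MEP2-GFP cells per well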
CIT2 TOR yeast – modulators of TOR pathway CIT2-GFP in S. cerevisiae. S. cerevisiae CIT2-GFP strain, flow cytometry, 3 h; 100 means same as DMSO wells. 0.065% of 320,000 active. GFP response vs DMSO, % at 10 µM. AID 2029;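 active = GFP response relative to DMSO above a set limit, near the screen mean plus 3 SD, cut at about 150% in these data; inconclusive = Fewer than 70 cells measured for a yeast strain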;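 also: ratio of well median GFP fluorescence to mean of DMSO wells on the plate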
RPL19A TOR yeast – alters RPL19A-GFP fluorescence in TOR pathway yeast screen; S. cerevisiae RPL19A-GFP strain, flow cytometry, 3 h; stronger effect = lower value; percent response vs DMSO, % at 10 µM; 0.3% of 330,000 active; AID 2025;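 active = percent response vs DMSO below 50%; inconclusive = fewer than 70 events counted for the yeast strain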;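 also: median channel GFP fluorescence of the barcoded RPL19A-GFP strain; ratio of sample median GFP to plate DMSO average so 100% = DMSO; lower means less RPL19A-GFP as with rapamycin TOR inhibition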
AGP1 TOR yeast – yeast TOR pathway AGP1-GFP modulation | GFP response vs DMSO, % at 10 µM | 0.02% of 320,000 active | S. cerevisiae AGP1-GFP multiplex flow cytometry, 3 h; GFP as percent of DMSO wells;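 active = GFP response relative to DMSO above a set limit, near screen average plus 3 SD, cut at about 150% in these data; inconclusive = fewer than 70 cells counted for the yeast strain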;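 also: median GFP channel fluorescence of the gated AGP1 strain per well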
LAP4-GFP pick2 – yeast LAP4-GFP modulation, second cherry pick | shares compounds with LAP4-GFP MLPCN | S. cerevisiae LAP4-GFP strain, flow cytometry GFP, 3 h | AID 2621 | 20% of 590 active | GFP response vs DMSO, % at 10 µM;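 active = GFP signal as percent of the solvent control above about 150%, meaning raised reporter expression, limit read from the data; inconclusive = fewer than 70 cells counted in the well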;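 also: ratio of well median GFP fluorescence to plate DMSO mean so 100% = DMSO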
MEP2-GFP pick2 – reconfirmed MEP2-GFP TOR pathway modulator in yeast; shares compounds with LAP4-GFP MLPCN; S. cerevisiae MEP2-GFP strain, flow cytometry GFP, 3 h; GFP response vs DMSO, % at 10 µM; 10% of 590 active; AID 2622;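 active = GFP signal above 150% of the solvent control wells, that is a rise of more than half; inconclusive = fewer than 70 yeast cells counted in the well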;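 also: median channel GFP fluorescence of all gated yeast cells per well; ratio of median GFP to plate DMSO average so 100% = DMSO level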
RPL19A GFP CP2 – reconfirmed modulator of RPL19A-GFP TOR reporter in yeast | shares compounds with LAP4-GFP MLPCN | S. cerevisiae RPL19A-GFP strain, flow cytometry GFP, 3 h; stronger effect = lower value; 100% means same as DMSO wells | GFP response vs DMSO, % at 10 µM | 3% of 590 active;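 active = under 65% GFP response relative to DMSO; inconclusive = yeast strain with under 70 measured events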;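 also: median GFP channel fluorescence per well over the all cells gate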
CIT2-GFP pick2 – yeast CIT2-GFP TOR reporter modulation, second cherry pick; shares compounds with LAP4-GFP MLPCN; S. cerevisiae CIT2-GFP strain, flow cytometry GFP, 3 h; DMSO control wells read 100%; GFP response vs DMSO, % at 10 µM; 8% of 590 active; AID 2624;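 active = GFP response vs DMSO above about 150%, limit read from the data; inconclusive = fewer than 70 events counted for a yeast strain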;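 also: median green fluorescence per well over all gated yeast cells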
AGP1 GFP CP2 – reconfirmed modulator of AGP1-GFP TOR reporter in yeast; 590 tested, under 10 active; shares compounds with LAP4-GFP MLPCN; S. cerevisiae AGP1-GFP strain, flow cytometry GFP, 3 h; percent response vs DMSO, % at 10 µM;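 active = over 150 percent of DMSO response; inconclusive = yeast strain measured with under 70 events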;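 also: median GFP channel fluorescence over all cells without mother daughter split; sample median GFP divided by mean DMSO control so 100% equals DMSO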
Yeast autofluor – compound is autofluorescent in yeast s288c cells | shares compounds with LAP4-GFP MLPCN | S. cerevisiae s288c, 520 nm autofluorescence, flow cytometry, 3 h; stronger effect = higher value; zero means same as solvent-only cells | fluorescence change (kMESF span) at 33 µM | 610 tested, under 10 active | AID 2757;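 active = fluorescence span over the dose series, or activity score, above about 33, limit read from the data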
s288c autofl DR – yeast s288c autofluorescence artifact in dose response. shares compounds with LAP4-GFP MLPCN. S. cerevisiae s288c parental, compound autofluorescence, flow cytometry, 3 h. fluorescence change (span) at 33 µM. 110 tested, under 10 active;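 active = fluorescence change span, or the activity score built from it, above 25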
TORC1 bypass gr – stops wildtype yeast growth while TORC1 bypass cells still grow. S. cerevisiae BY4741 spot growth rating, 48-72 h; stronger effect = lower value. growth rating (0-3) at 30 µM. shares compounds with LAP4-GFP MLPCN. 120 tested, under 10 active. AID 504456;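 active = growth rating at most 1 for wild type yeast while the TORC1 bypass strain still grows fully, rated 3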
Numbers without * were called inactive.

For CN(CC(=O)Nc1cccc(F)c1)C(=O)c1ccc2c(c1)S(=O)(=O)N=C1CCCCCN12 the results were LAP4-GFP MLPCN 88, MEP2 TOR yeast 98, CIT2 TOR yeast 95, RPL19A TOR yeast 91 and AGP1 TOR yeast 97.
For O=[N+]([O-])c1cc(CN2CCCC2)c2cccnc2c1O the results were LAP4-GFP MLPCN 99, MEP2 TOR yeast 97, CIT2 TOR yeast 88, RPL19A TOR yeast 89 and AGP1 TOR yeast 94.
Screening CCN(CC(=O)NC1CCS(=O)(=O)C1)S(=O)(=O)c1ccc(Br)cc1 (configuration not stated) returned LAP4-GFP MLPCN 85, MEP2 TOR yeast 92, CIT2 TOR yeast 122, RPL19A TOR yeast inconclusive and AGP1 TOR yeast 94.
CCCOC1CCCN(C(=O)c2cc(COc3ccc(F)c(F)c3)on2)C1 (configuration not stated) was read as LAP4-GFP MLPCN 105, MEP2 TOR yeast 103, CIT2 TOR yeast 91, RPL19A TOR yeast 102 and AGP1 TOR yeast 95.
Screening CC1=NN(c2nc3ccccc3[nH]2)C(=O)C1Cc1ccccc1 (configuration not stated) returned LAP4-GFP MLPCN 87, MEP2 TOR yeast 97, CIT2 TOR yeast 69, RPL19A TOR yeast 58, AGP1 TOR yeast 57, LAP4-GFP pick2 123, MEP2-GFP pick2 141, RPL19A GFP CP2 76, CIT2-GFP pick2 85 and AGP1 GFP CP2 75.
For Cc1ccc(NC(=O)c2ccc(Cl)c(N3C(=O)C=CC3=O)c2)cc1 the results were LAP4-GFP MLPCN 129, MEP2 TOR yeast 95, CIT2 TOR yeast 69, RPL19A TOR yeast 50*, AGP1 TOR yeast 61, Yeast autofluor 1.4, s288c autofl DR 1.3 and TORC1 bypass gr 3.
C/C(=N\NC(=O)c1cccc(Br)c1)c1ccccn1 was read as LAP4-GFP MLPCN 169*, MEP2 TOR yeast 113, CIT2 TOR yeast 96, RPL19A TOR yeast 111, AGP1 TOR yeast 87, Yeast autofluor 0.91, s288c autofl DR 0.16 and TORC1 bypass gr 3.
`CCOC(=O)C1=C(C)N(c2ccc(C)cc2)C(=O)/C1=C\c1ccc(O)c(OC)c1` gave LAP4-GFP MLPCN 112, MEP2 TOR yeast 105, CIT2 TOR yeast 95, RPL19A TOR yeast 100 and AGP1 TOR yeast 106.
`CC(Nc1nc(-c2cccnc2)nc2ccccc12)c1ccc(F)cc1` (configuration not stated) gave LAP4-GFP MLPCN 99, MEP2 TOR yeast 93, CIT2 TOR yeast 94, RPL19A TOR yeast 96 and AGP1 TOR yeast 95.
COc1cc(/C=C2\C(=O)ON=C2c2ccccc2)cc(Cl)c1O was read as LAP4-GFP MLPCN 117, MEP2 TOR yeast 111, CIT2 TOR yeast 108, RPL19A TOR yeast 112 and AGP1 TOR yeast 109.
Screening CC(C)Oc1ccc(C(=O)NCc2cccs2)cc1 returned LAP4-GFP MLPCN 169*, MEP2 TOR yeast 93, CIT2 TOR yeast 86, RPL19A TOR yeast 79, AGP1 TOR yeast 104, LAP4-GFP pick2 102, MEP2-GFP pick2 98, RPL19A GFP CP2 100, CIT2-GFP pick2 93 and AGP1 GFP CP2 98.
For COc1ccc(Cl)cc1C(Nc1cccnc1)c1ccc2cccnc2c1O (configuration not stated) the results were LAP4-GFP MLPCN 192*, MEP2 TOR yeast 99, CIT2 TOR yeast 90, RPL19A TOR yeast 85, AGP1 TOR yeast 106 and Yeast autofluor 1.
For Cc1ccc([N+](=O)[O-])cc1N/C=C/C(=O)c1ccco1 the results were LAP4-GFP MLPCN 111, MEP2 TOR yeast 105, CIT2 TOR yeast 82, RPL19A TOR yeast 90 and AGP1 TOR yeast 92.
O=C(Nc1ccc(Cl)cc1C(F)(F)F)c1ccc(Cl)cc1 was read as LAP4-GFP MLPCN 91, MEP2 TOR yeast 90, CIT2 TOR yeast 86, RPL19A TOR yeast 94 and AGP1 TOR yeast 88.
For O=C(Nc1nc(-c2ccccc2)cs1)c1cccs1 the results were LAP4-GFP MLPCN 91, MEP2 TOR yeast 87, CIT2 TOR yeast 75 and RPL19A TOR yeast 94.
For Cc1ccc(N=C2NC(=O)/C(=C/C=C/c3ccco3)S2)cc1 the results were LAP4-GFP MLPCN 103, MEP2 TOR yeast 97, CIT2 TOR yeast 97, RPL19A TOR yeast 98 and AGP1 TOR yeast 98.
For Cc1ccc2c(c1)c(/C=C/c1cc[n+](C)cc1)c(C)n2C the results were LAP4-GFP MLPCN 198*, MEP2 TOR yeast 289*, CIT2 TOR yeast 206*, RPL19A TOR yeast 127, AGP1 TOR yeast 117 and Yeast autofluor 16.
